# The campaign covered roughly 48,000 compounds. About 13,000 (27%) showed an effect of 50% or more. The list shows a part of the results.
# Test system: Wolbachia pipientis
# Assay: Anti-Wolbachia Cell-Based Screen
# Format: functional
# Design: scale not given: in the data most compounds retested in dose-response had high values
# Conditions: 5 µM
row,Compound,Percent Effect
1,COC(=O)c1ccc(N2CCN(C(=O)CCCc3cn[nH]c3)CC2)cc1,-14.7%
2,CC(C)N(CCNC(=O)c1n[nH]c2ccccc12)C(C)C,25.98%
3,CC(C)CCCNC(=O)Nc1ccc(Cl)c(C(N)=O)c1,118.7%
4,O=C(O)C(F)(F)F.O=C(c1cnccn1)N1CC2(CCN(Cc3ccsc3)C2)C1,96.61%
5,CCOCCN1CCN(C(C)C(=O)Nc2ccnn2C(C)C)CC1 (configuration not stated),-7.106%
6,Cc1noc(C)c1CNC(C(=O)N1CCOCC1)C(C)C (configuration not stated),6.768%
7,COc1ccc(C2CCCN2C(=O)NCCNc2ncccn2)cc1 (configuration not stated),-12.53%
8,Cc1nc(N)nc(C)c1Cc1nc(C2CC2)n[nH]1,-31.49%
9,CCN(c1ccc(C(=O)N2CCCCC2)cc1)S(=O)(=O)CC,114.5%
10,CC(C)C(C)N(C(=O)Cn1nc2n(c1=O)CCCCC2)C1CC1 (configuration not stated),119.1%
11,CCS(=O)(=O)N1CCO[C@H]2[C@H](OCCCn3cccn3)CC[C@@H]21.O=C(O)C(F)(F)F,3.946%
12,NC(=O)c1nc(CN2CCOC(C(F)(F)F)C2)no1 (configuration not stated),-3.309%
13,CN(C)c1nc(N2CCCC2)nc2c1CCN(C(=O)c1ccoc1)CC2,-4.722%
14,O=c1oc(-c2ccc(F)cc2)nn1CCc1ccccn1,-9.185%
15,Cc1nc(CNC(=O)NC2CCN(c3ncccn3)CC2)cs1,78.89%
16,CN(CCc1cnn(C)c1)C(=O)C1COc2ccccc2C1 (configuration not stated),12.32%

row,Compound,Percent Effect
1,O=C1CCCN1Cc1noc(-c2ccc(Cl)cc2)n1,123.5%
2,CN(C)C(=O)[C@@H]1C[C@H]2OCC[C@H]2N(CCOc2ccc(Cl)cc2)C1.O=C(O)C(F)(F)F,2.849%
3,CN(C)CCn1c2c(ccc1=O)CCN(Cc1cnn(C)c1)CC2.O=C(O)C(F)(F)F.O=C(O)C(F)(F)F,120.7%
4,Cc1ccc(N(C)CC(O)COCc2ccccc2)c(C)c1 (configuration not stated),-35.03%
5,COc1ccc(OC)c2c(C)cc(N(C)CCO)nc12,-15.31%
6,COCCN(C)C[C@@H]1CN(C(=O)c2ccoc2)C[C@@H]1CO,-5.57%
7,Cc1nc(-c2ccc(S(=O)(=O)N3CCSCC3)cc2)co1,-2.351%
8,Cc1cccc(-c2c[nH]c(C3CCCN3C(=O)C3CCOCC3)n2)c1 (configuration not stated),16.55%
9,Cc1ccsc1-c1nnc(SCC(=O)O)n1C(C)c1ccccc1 (configuration not stated),-0.1706%
10,CCC(=O)N1CCC2(CCN(Cc3cccc(F)c3)CC2)CC1.O=C(O)C(F)(F)F,-2.197%
11,CCc1nc(CN2CCCC(Cn3nc(C)nc3C)C2)no1 (configuration not stated),81.07%
12,CC(C)OCCCNC(=O)NC(C)c1ccc(-n2cncn2)cc1 (configuration not stated),21.75%
13,CCCc1cc(=O)[nH]c(-c2cccc(CN3CCCCCC3)c2)n1,2.31%
14,O=C(CCSc1ccccc1)NS(=O)(=O)c1ccc2c(c1)OCCO2,13.89%
15,c1cc(-c2cnc(C3CCNCC3)cn2)n[nH]1,125.1%
16,CN1Cc2ccccc2CC2(CCN(c3ncccn3)CC2)C1=O,-6.777%
